# Experimental data as given in PubChem BioAssay (NCATS).
# Records with an inconclusive call do not appear. Entries that show only a call come without a potency. Activity calls are given as the source filed them. Unless noted, calls follow the shape of the dose curve; as a rule, active = well fitted curve in the direction sought with a large enough effect; inconclusive = small, poorly fitted or top-dose-only effect, or another doubt; inactive = no such curve, though single readings can be large; an effect the other way counts as inactive or inconclusive.
# How the values were obtained:
# [1] = qHTS assay to identify small molecule inhibitors of chordoma cells - UCH-2 (AID 1259356); also: potency is read from the fitted curve at half-maximal effect
# [2] = P-glycoprotein substrates identified in KB-8-5-11 adenocarcinoma cell line, qHTS therapeutic library screen (AID 1346987); also: nearly all actives have a fitted effect of over 65% in size; also: potency is read from the fitted curve at half-maximal effect
# In short: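 Luminescence from CellTiter-Glo, read 5 min after addition, quantified survival of KB-8-5-11 (P-gp-overexpressing) cells exposed to compounds for 72 h. AC50 was derived from concentration-response curves.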
# [3] = Natriuretic polypeptide receptor (hNpr1) antagonism - Pilot counterscreen GloSensor control cell line (AID 1347045; calls by dose curve; also: series mostly up to about 38 µM)
# In short: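 Cells were first seeded and incubated overnight at 37C, then loaded with 2% GloSensor substrate for 2 h. Compounds were added for 30 min at room temperature, followed by a baseline read, 50 uM SNP and a final read after 20 min.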
# [4] = biological target: Atrial natriuretic peptide receptor 1 (Homo sapiens) (UniProt P16066); experiment: Natriuretic polypeptide receptor (hNpr1) antagonism - Pilot screen (AID 1347049; calls by dose curve;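 also: HEK293 cells with hNpr1 and GloSensor cGMP luciferase stimulated by 0.1 nM hNppA; agonist-evoked cGMP luminescence read 20 min after hNppA addition; series mostly up to about 58 µM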)
# Chain of Atrial natriuretic peptide receptor 1 (Homo sapiens) (P16066 whole entry, looked up): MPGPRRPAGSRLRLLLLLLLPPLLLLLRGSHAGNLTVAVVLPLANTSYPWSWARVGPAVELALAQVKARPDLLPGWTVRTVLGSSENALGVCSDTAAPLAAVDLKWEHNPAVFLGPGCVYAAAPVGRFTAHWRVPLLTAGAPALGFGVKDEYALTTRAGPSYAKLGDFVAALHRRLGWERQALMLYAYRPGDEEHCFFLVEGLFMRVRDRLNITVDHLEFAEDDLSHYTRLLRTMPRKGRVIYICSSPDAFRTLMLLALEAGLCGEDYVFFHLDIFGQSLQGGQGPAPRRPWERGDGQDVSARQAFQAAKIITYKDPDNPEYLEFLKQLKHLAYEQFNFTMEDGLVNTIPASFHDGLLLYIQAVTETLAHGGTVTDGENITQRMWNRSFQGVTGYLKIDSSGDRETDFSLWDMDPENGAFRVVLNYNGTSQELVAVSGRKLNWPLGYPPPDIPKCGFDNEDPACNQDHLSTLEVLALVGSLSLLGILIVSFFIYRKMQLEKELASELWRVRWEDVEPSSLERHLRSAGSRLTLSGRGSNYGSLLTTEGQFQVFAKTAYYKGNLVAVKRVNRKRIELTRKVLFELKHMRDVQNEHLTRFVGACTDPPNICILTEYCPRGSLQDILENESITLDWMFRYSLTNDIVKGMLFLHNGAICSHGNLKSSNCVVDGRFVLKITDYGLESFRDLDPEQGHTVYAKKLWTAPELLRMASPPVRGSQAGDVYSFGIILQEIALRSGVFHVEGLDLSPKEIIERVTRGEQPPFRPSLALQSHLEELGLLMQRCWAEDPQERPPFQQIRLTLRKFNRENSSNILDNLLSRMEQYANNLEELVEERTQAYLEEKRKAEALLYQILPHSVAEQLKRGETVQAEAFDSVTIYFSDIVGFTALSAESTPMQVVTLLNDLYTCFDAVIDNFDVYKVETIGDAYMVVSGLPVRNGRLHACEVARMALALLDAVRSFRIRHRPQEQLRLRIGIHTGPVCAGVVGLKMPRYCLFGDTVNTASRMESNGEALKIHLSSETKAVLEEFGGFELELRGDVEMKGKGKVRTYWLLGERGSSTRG
# In short: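 Receptor antagonism read as cGMP-dependent luminescence in hNpr1/pGS-40F HEK293 cells: pre-read after 30 min compound exposure, post-read 20 min after hNppA agonist at 0.1 nM final, all at room temperature, protected from light; A-71915 titration as control.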
# [5] = biological target: Atrial natriuretic peptide receptor 2 (Homo sapiens) (UniProt P20594); experiment: Natriuretic polypeptide receptor (hNpr2) antagonism - Pilot subtype selectivity assay (AID 1347050; calls by dose curve)
# Chain of Atrial natriuretic peptide receptor 2 (Homo sapiens) (P20594 whole entry, looked up): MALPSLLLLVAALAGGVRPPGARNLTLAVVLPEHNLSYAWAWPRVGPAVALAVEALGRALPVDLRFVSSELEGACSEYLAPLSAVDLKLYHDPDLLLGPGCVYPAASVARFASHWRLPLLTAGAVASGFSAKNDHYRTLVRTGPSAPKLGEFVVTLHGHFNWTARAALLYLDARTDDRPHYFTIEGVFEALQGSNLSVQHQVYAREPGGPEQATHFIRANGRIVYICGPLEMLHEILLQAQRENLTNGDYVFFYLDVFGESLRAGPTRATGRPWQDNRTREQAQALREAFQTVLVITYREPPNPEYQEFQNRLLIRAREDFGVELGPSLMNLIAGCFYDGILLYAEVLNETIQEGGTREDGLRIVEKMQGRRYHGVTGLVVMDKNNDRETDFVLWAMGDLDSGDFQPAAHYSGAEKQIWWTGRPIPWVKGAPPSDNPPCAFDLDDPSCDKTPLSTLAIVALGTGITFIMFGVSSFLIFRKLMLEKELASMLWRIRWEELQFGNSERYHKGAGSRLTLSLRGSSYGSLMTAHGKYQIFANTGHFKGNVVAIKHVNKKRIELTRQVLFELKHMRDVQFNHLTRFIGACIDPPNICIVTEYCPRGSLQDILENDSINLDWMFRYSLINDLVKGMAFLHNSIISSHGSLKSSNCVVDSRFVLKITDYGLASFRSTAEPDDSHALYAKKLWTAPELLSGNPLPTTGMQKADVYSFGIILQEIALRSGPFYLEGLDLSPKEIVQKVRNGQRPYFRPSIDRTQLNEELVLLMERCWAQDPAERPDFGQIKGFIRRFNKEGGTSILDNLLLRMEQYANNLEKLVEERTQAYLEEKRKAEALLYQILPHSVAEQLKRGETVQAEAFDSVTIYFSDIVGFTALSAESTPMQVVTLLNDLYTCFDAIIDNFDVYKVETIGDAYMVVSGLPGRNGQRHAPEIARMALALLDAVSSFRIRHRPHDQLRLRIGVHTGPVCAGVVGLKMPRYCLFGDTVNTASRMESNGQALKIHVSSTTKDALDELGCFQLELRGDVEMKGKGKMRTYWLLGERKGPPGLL
# In short: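 Antagonist mode: compounds (LOPAC1280, seven 1:5 dilutions) added 30 min before 1 nM hNppC stimulation of hNpr2-HEK293 cGMP-sensor cells; luminescence read before and 20 min after agonist at ambient temperature.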
# [6] = P-glycoprotein substrates identified in KB-3-1 adenocarcinoma cell line, qHTS therapeutic library screen (AID 1346986); also: nearly all actives have a fitted effect of over 60% in size
# In short: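 Viability read by CellTiter-Glo after 72 h compound exposure in dose-response of KB-3-1 and KB-8-5-11 (P-gp-high) cells. Hits needed AC50 < 10 uM, >50% maximum response and curve class -1.1 to -2.4. Cherry-picks retested ± tariquidar, including pcDNA/MDR-19 HEK-293 pair.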
compound,measurement,setting,value
O=C(CS(=O)C(c1ccccc1)c1ccccc1)NO (configuration not stated),Potency,[1],inactive
same,Potency,[2],inactive
CCC1(C)CC(=O)NC(=O)C1,Potency,[1],inactive
same,Potency,[2],inactive
O[C@H]1[C@H]2[C@H](O)CCCN2C[C@H]1O,Potency,[1],inactive
same,Potency,[2],inactive
C[C@]12CCC(=O)C=C1C=C[C@@H]1[C@@H]2CC[C@@]2(C)[C@H]1CC[C@@]2(O)CCC(=O)O,Potency,[1],inactive
same,Potency,[2],inactive
C=CCN(C1=NCCN1)c1c(Cl)cccc1Cl,Potency,[1],inactive
same,Potency,[2],inactive
same,Potency,[3],inactive
same,Potency,[4],inactive
same,Potency,[5],inactive
Cn1sc(Cl)cc1=O,Potency,[1],inactive
same,Potency,[2],inactive
O=C1CCO1,Potency,[1],inactive
same,Potency,[2],inactive
CCC1(c2ccccc2)C(=O)NC(=O)NC1=O,Potency,[1],inactive
same,Potency,[2],inactive
CCCC(C)(COC(N)=O)COC(=O)NC1CC1 (configuration not stated),Potency,[1],inactive
same,Potency,[2],inactive
O=C(O)C(Cl)(Cl)Cl,Potency,[1],inactive
same,Potency,[2],inactive
C[C@H]1C(=O)O[C@H]2[C@H](O)[C@]34C5OC(=O)[C@]3(O[C@@H]3OC(=O)[C@H](O)C34[C@H](C(C)(C)C)[C@H]5O)C12O (some centres not stated),Potency,[6],inactive
same,Potency,[2],inactive
COC1=CC(=O)O[C@@H](CCc2ccccc2)C1,Potency,[6],inactive
same,Potency,[2],inactive
CC(=O)O[C@H]1C[C@H](O[C@H]2[C@@H](O)C[C@H](O[C@H]3[C@@H](O)C[C@H](O[C@H]4CC[C@@]5(C)[C@H](CC[C@@H]6[C@@H]5C[C@@H](O)[C@]5(C)[C@@H](C7=CC(=O)OC7)CC[C@]65O)C4)O[C@@H]3C)O[C@@H]2C)O[C@H](C)[C@H]1O[C@@H]1O[C@H](CO)[C@@H](O)[C@H](O)[C@H]1O,Potency,[1],146 nM (active)
same,Potency,[2],206 nM (active)
N#CC1(N2CCCCC2)CCCCC1,Potency,[1],inactive
same,Potency,[2],inactive
CCCCC[C@@H](O)C1C(=O)OC(C)[C@H](O)/C=C/C=C/C=C/C=C/C=C(\C)C(O)C(O)C(O)C[C@H](O)C[C@H](O)C[C@H](O)C[C@H](O)C[C@@H]1O (some centres not stated),Potency,[1],inactive
same,Potency,[2],inactive
CCCCCOc1cc2c(cc1-c1cc(/C=C/C(=O)O)ccc1O)C(C)(C)CCC2(C)C,Potency,[6],inactive
CNc1ccc(C(=O)CC(O)CCC(C)C2OC(=O)CC(O)CC(=O)CC(O)CC(O)CC(O)CC(O)CC3(O)CC(O)C(C(=O)OC)C(CC(O[C@@H]4O[C@H](C)[C@@H](O)[C@H](N)[C@@H]4O)/C=C/C=C/C=C/C=C/C=C/C=C/C=C/C2C)O3)cc1 (some centres not stated),Potency,[1],inactive
same,Potency,[2],inactive
COc1cc2c(cc1OC)[C@@]13CCN4CC5=CCO[C@H]6CC(=O)N2[C@H]1[C@H]6[C@H]5C[C@H]43,Potency,[1],inactive
same,Potency,[2],inactive
O=C1OC2(c3cc(Br)c(O)cc3Oc3c2cc(Br)c(O)[c]3[Hg])c2ccccc21 (configuration not stated),Potency,[1],inactive
same,Potency,[2],inactive
CC(=O)OC1CN2CCC1CC2 (configuration not stated),Potency,[1],inactive
same,Potency,[2],inactive
